Screening data (PubChem BioAssay)
Calb FLC – affects C. albicans growth with fluconazole | 0.57% of 300,000 active | C. albicans CaCi-2 (fluconazole-resistant clinical isolate) + fluconazole, Alamar Blue growth, 48 h | AID 1979 | growth inhibition, % (no concentration beside the values);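 active means growth inhibition above about 58% in most replicates, limit read from the data, passing the limit was not always enough; inconclusive means exactly half the replicates above a set limit; inactive means most replicates below a set limit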;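 further: all wells also contain fluconazole at 8 µg/ml as a sub-toxic cotreatment; 0% = median of DMSO wells and 100% = median of geldanamycin control wells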
Cl transport mod – KCC2 (human) Cl- transport modulation; Q9H2X9; KCC2 cells, thallium flux FluoZin-2 fluorescence; B-score of Tl+ flux slope (higher = more flux/activation; lower = inhibition) at 10 µM; 2.2% of 190,000 active; AID 1456;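 active means thallium flux slope and its plate-corrected score both differing from the plate sample mean at a set confidence after two filtering rounds, in either direction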;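 further: slope of fluorescence scaled to starting intensity during 10 to 20 s after thallium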
Target sequence (Q9H2X9 whole entry, looked up): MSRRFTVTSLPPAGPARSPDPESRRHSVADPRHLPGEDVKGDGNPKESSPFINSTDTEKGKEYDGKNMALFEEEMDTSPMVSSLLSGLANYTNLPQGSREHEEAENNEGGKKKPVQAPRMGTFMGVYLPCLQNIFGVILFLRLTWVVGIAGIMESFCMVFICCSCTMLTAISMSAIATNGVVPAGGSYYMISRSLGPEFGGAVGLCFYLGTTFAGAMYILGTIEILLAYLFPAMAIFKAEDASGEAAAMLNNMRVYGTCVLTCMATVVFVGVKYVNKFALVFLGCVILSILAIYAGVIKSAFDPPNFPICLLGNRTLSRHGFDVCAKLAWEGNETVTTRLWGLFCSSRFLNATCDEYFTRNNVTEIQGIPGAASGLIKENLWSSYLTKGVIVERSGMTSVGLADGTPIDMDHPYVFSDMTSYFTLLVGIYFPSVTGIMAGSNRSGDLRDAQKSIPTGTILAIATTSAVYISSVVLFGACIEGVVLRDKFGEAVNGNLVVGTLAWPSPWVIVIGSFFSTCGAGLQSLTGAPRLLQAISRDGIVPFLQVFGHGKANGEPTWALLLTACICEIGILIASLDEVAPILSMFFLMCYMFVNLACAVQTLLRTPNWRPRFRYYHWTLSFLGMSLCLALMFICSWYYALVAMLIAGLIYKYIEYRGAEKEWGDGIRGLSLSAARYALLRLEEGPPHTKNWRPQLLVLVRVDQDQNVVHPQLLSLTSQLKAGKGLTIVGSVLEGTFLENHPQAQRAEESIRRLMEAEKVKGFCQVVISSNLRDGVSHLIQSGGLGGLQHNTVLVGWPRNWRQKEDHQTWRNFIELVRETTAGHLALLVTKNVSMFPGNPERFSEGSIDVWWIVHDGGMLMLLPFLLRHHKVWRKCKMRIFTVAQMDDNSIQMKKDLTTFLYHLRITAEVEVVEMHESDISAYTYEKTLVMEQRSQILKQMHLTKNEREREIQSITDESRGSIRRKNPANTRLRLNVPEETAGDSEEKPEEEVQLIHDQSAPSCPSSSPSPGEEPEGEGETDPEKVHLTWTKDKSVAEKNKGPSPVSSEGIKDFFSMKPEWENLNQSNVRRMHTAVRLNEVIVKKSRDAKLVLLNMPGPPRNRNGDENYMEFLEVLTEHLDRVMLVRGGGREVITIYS
Efflux pump inh – blocks antifungal efflux pumps in multiplex yeast assay; S. cerevisiae Candida pump triplex, Nile Red efflux; inhibition, % at 10 µM; 0.44% of 330,000 active; AID 485275;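 active means plate passing quality check with inhibition over a set limit, or well fluorescence over plate mean plus 4 SD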;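 further: Nile Red retained in pooled yeast measured as flow cytometry median fluorescence; 0% = buffer negative control and 100% = Enniatin B positive control; higher means more Nile Red kept so more efflux inhibition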
H9c2 protect – modulators protecting cardiomyocytes from myocardial damage; 0.63% of 360,000 active; protection from H2O2 cell death, % at 20 µM; H9c2 cardiomyocytes, H2O2 injury protection, ATPLite, 2 h; AID 588492;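 active means compounds giving at least 50% protection of heart cells from peroxide-induced death in the single-dose screen, raw or plate-pattern-corrected value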;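 further: 0% = DMSO wells with peroxide and 100% = DMSO wells without peroxide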
PHOSPHO1 inh – inhibitors of human PHOSPHO1 phosphatase. Q8TCT1. recombinant PHOSPHO1, absorbance phosphatase assay. inhibition, % at 13.3 µM. 1.1% of 290,000 active. AID 1565; in the data active means inhibition above about 60%
KCC2 sec1 – KCC2 (human) modulation, secondary assay | normalised thallium flux (F/F0 slope) at 10 µM | shares compounds with Cl transport mod | HEK293-KCC2, thallium flux, FluoZin2 fluorescence; hits give high values | 15% of 3,700 active | AID 1713;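 active means thallium flux slope above the same plate's solvent-only control mean plus 3 SD; inconclusive means the two replicate wells disagree; inactive means no significant difference from solvent-only control wells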
KCC2 bumet counter – thallium flux despite bumetanide block in KCC2 cells, secondary assay 3; 49% of 3,700 active; HEK293-KCC2 + bumetanide/ouabain, thallium flux FluoZin2; hits give high values; shares compounds with Cl transport mod; normalized thallium flux at 10 µM;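 active means thallium entry rate above the same plate's blocked-transporter control wells by more than 3 SD; inconclusive means the two repeat wells disagree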;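 further: raw slope of fluorescence over initial fluorescence between 10 and 20 s after thallium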
KCC2 secondary2 – KCC2 (human) modulation, second secondary assay; 23% of 3,700 active; shares compounds with Cl transport mod; HEK293-KCC2, thallium flux FluoZin2 fluorescence; actives lie on both sides; F/F0 rise rate, 10–20 s post-thallium; normalized thallium flux at 10 µM; AID 1715;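 active means thallium flux slope more than 3 SD above or below the plate's solvent-only control mean, mostly below; inconclusive means the two repeat wells disagreed; inactive means no significant shift from solvent-only controls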;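 further: raw slope with 0.1% DMSO as baseline and bumetanide as block control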
HEK counter1 – parental HEK flux effect, counter-screen; 46% of 3,700 active; shares compounds with Cl transport mod; HEK293 parental cells, thallium flux FluoZin2, ouabain; baseline-ratio fluorescence slope, 10–20 s after thallium; AID 1716; thallium flux rate (normalised fluorescence) at 10 µM;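 active means thallium flux rate significantly above the same plate's solvent-only control wells, beyond their mean plus 3 SD; inconclusive means the two replicate wells gave conflicting results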
KCC2 ouabain – KCC2 (human) modulation, ouabain retest; shares compounds with Cl transport mod; HEK293-KCC2, thallium flux FluoZin2 fluorescence; bidirectional: low = inhibitor, high = activator; raw Tl+ flux slope (below DMSO = inhibition, above = activation) at 10 µM; 48% of 3,700 active;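 active means thallium flux slope beyond 3 SD from same-plate DMSO control mean in most replicates, usually higher, sometimes lower; inconclusive means repeat tests gave conflicting results; inactive means no significant difference from controls in most replicates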;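 further: slope of initial-normalized fluorescence between seconds 10 and 20 after thallium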
HEK counter2 – parental HEK flux effect, counter-screen 2. shares compounds with Cl transport mod. HEK293 parental, thallium flux FluoZin-2 fluorescence slope. thallium flux slope at 10 µM. 33% of 3,700 active. AID 1718;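 active means thallium flux slope above the same plate's solvent-control mean plus 3 SD in both duplicate wells; inconclusive means duplicate wells that disagreed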;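 further: run without ouabain in cells lacking the KCC2 cotransporter; slope of fluorescence scaled to its starting value between 10 and 20 s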
Cmpd fluor yeast – compound fluorescence in yeast efflux pump counter-screen. shares compounds with Efflux pump inh. S. cerevisiae AD/pABC3, flow cytometry. fluorescence ratio to DMSO, % at 10 µM. 4% of 1,700 active. AID 588517;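 active means fluorescence ratio to DMSO above its plate's cutoff, the plate mean ratio plus 5 SD, cut at about 210% in these data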;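 further: unstained yeast with no Nile Red so the signal is compound autofluorescence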
Mdr1 pump inh – Candida Mdr1 efflux pump inhibition; inhibition, % at 10 µM; 1% of 1,700 active; shares compounds with Efflux pump inh; S. cerevisiae AD/CaMDR1, Nile Red efflux, flow cytometry; AID 588518; in the data active means inhibition above about 26%;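 further: 0% = DMSO vehicle and 100% = reference inhibitor; higher means more Nile Red retained so more efflux inhibition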
Cdr2 pump inh – inhibitors of Candida albicans Cdr2 efflux pump; shares compounds with Efflux pump inh; S. cerevisiae AD/CaCDR2, Nile Red retention, flow cytometry; Nile Red retention ratio vs DMSO, % at 10 µM; 4% of 1,700 active; AID 588520; in the data active means Nile Red retention ratio vs DMSO above about 190%;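 further: higher ratio means more blocking of Cdr2 efflux of the dye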
Cdr1 pump inh – Candida Cdr1 efflux pump inhibition; 1% of 1,700 active; shares compounds with Efflux pump inh; S. cerevisiae AD/CaCDR1, Nile Red efflux, flow cytometry; inhibition, % at 10 µM;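 active means inhibition above the screen-wide mean plus twice its standard deviation, cut at about 32% in these data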
* = called active by the depositor; ? = inconclusive; · = no result shown. A selection: hits, their analogues and other compounds. The true share with any hit is near 3.3%.

SMILES	Calb FLC	Cl transport mod	Efflux pump inh	H9c2 protect	PHOSPHO1 inh	KCC2 sec1	KCC2 bumet counter	KCC2 secondary2	HEK counter1	KCC2 ouabain	HEK counter2	others
CCCC(=O)Nc1cc(C(=O)N2CCC3(CC2)OCCO3)ccc1S(=O)(=O)c1ccc(C)cc1	-16	-5.2*	0	-5	7	0.0097	0.006	0.033	0.0073	0.022	0.01
Cc1ccc(S(=O)(=O)Nc2cc(C(=O)N3CCC4(CC3)OCCO4)ccc2N2CCCCC2)cc1	2	·	0	1	11	·	·	·	·	·	·
O=c1[nH]c(=S)[nH]c(O)c1N=Nc1ccc(SC(F)F)cc1	33	42*	0	-16	41	0.008	0.072*	?	0.041*	0.087*	0.012*
COc1ccc(CN2CCN(Cc3ccccc3)CC2)c(OC)c1	-4	5.4*	0	-3	6	0.008	0.0059	0.03	0.0062	0.02	0.0088
COC(=O)C1=C(c2cccc(OCc3ccccc3)c2)C[C@@H]2CC[C@H]1N2C(=O)NCCN1CCOCC1	·	·	0	0	·	·	·	·	·	·	·
CC1(C)C(=O)CC[C@@]2(C)C1=CCC1C2CC[C@]2(C)C(=O)CCC12 (stereo not given in full)	·	·	0	-17	·	·	·	·	·	·	·
O=C(C1CCN(c2nc3ccc(Br)cc3s2)CC1)N1CCC2(CC1)OCCO2	-19	-5.1*	0	-27	36	0.0076	0.0054	0.027*	0.0071	0.019*	0.01
CCOC(=O)C1(CCc2ccccc2)CCN(CC(O)CO)CC1 (stereo not given)	-3	·	0	-2	36	·	·	·	·	·	·
CC(C)c1ccc(N=Nc2c(O)[nH]c(=O)[nH]c2=O)cc1	-9	0.11	0	0	13	·	·	·	·	·	·
CN1[C@H]2CC[C@@H]1C(C(=O)N1CCOCC1)=C(O)C2	·	·	0	1	·	·	·	·	·	·	·
CCOC(=O)C(O)(c1ccc(NC(=S)NC(=O)c2ccc(Cl)cc2Cl)c(C)c1)C(F)(F)F (stereo not given)	60	5.5*	0	-26	-2	0.0063	0.029*	0.036	0.014*	0.029*	0.016*
CN1C2CCC1CC(OC(=O)CCN1CCCC1)C2 (stereo not given)	?	0.83	0.5*	1	23	·	·	·	·	·	·	Cmpd fluor yeast=102;Mdr1 pump inh=0;Cdr2 pump inh=107;Cdr1 pump inh=0
O=C(COc1ccc(Cl)cc1)N1CCN(Cc2ccccc2)CC1	36	·	0	-2	5	?	0.0055	0.029	0.007	0.025*	0.01
O=C1NC(=O)C2(Cc3ccccc3N3CCCC32)C(=O)N1Cc1ccccc1 (stereo not given)	?	-0.78	0	-4	1	·	·	·	·	·	·
COc1cc(/C=C/C(=O)c2c(O)n(CCc3ccccc3)c(=O)[nH]c2=O)ccc1O	1	-6.4*	0	-12	9	?	-0.0096*	0.034	0.0013*	0.004*	?
CC1(C)C(C(=O)N2CCN(C(=O)c3ccccc3)CC2)C1(C)C	7	·	0	9	31	·	·	·	·	·	·
COc1ccc(CN2CCN(C(=O)Cc3ccccc3)CC2)c(OC)c1	1	0.01	0	-9	-18	·	·	·	·	·	·
CC(=O)Nc1cc(C(=O)N2CCC3(CC2)OCCO3)ccc1S(=O)(=O)c1ccc(C)cc1	?	·	0	1	-5	·	·	·	·	·	·
C=C1C2[C@H](OC(C)=O)[C@@H]3CC(=O)[C@]4(C)OC[C@@]3(C)[C@@]4(O)[C@@H](OC(C)=O)[C@H](OC(C)=O)[C@@]2(COC(=O)c2ccccc2)[C@@H](OC(C)=O)C[C@@H]1O (stereo not given in full)	2	·	0	-1	34	·	·	·	·	·	·
Cc1ccc(S(=O)(=O)N(C)C)cc1NC(=O)C(C)[N+]12CCN(CC1)CC2 (stereo not given)	-4	-0.75	0	-9	-8	·	·	·	·	·	·
O=C1NC(=O)N(c2ccccc2)C(=O)/C1=C/c1coc2ccc(O)cc2c1=O	1	-4.8*	0	-16	25	0.007	0.0042	0.028	0.0058*	0.014*	0.0088
O=C1NC(=O)C2(Cc3c(nc4ccccn4c3=O)N3CCCCCC32)C(=O)N1Cc1ccccc1 (stereo not given)	·	-4*	0	15	-42	0.0063	0.0051	?	0.0051*	0.016*	0.0085
CC(C)CCP(=O)(O)c1ccccc1	-18	8.3*	0	8	-12	0.012	0.0065	0.035	0.008	0.023	0.011
CCC1(C(=O)c2ccccc2)C2c3ccccc3OC(=O)C21C(C)=O (stereo not given)	0	0.59	0	4	15	·	·	·	·	·	·
CC12C=CC(=O)C=C1CC(O)C1C2CCC2(C)C1CCC2(C)O (stereo not given)	·	·	·	1	·	·	·	·	·	·	·
CC(C)NS(=O)(=O)c1ccc(OCC(=O)N2CCN(Cc3ccccc3)CC2)cc1	-1	-1.4	0	-8	·	·	·	·	·	·	·
O=C(c1cc2c(s1)-c1ccccc1OC2)N1CCC2(CC1)OCCO2	100*	-4.1*	0	2	14	0.0072	0.0052	0.026*	0.0078	?	0.012
CC(=O)Nc1cc(C(=O)N2CCC3(CC2)OCCO3)ccc1S(=O)(=O)c1ccc(Cl)cc1	20	-6.4*	0	2	-1	0.0077	0.0053	0.03	0.0085	0.019	0.012
